Measurements reported in ChEMBL document CHEMBL3433997, “St. Jude Leishmania screening dataset” (2016).

Columns and labels:
Assay type in all cases: functional
[1] = molecular target: Solute carrier family 2, facilitated glucose transporter member 1 (Homo sapiens) (UniProt P11166); experiment: ST_JUDE_LEISH: Cytotoxicity at 2uM final concentration against transgenic Leishmania Mexicana promastigotes LmGLUT1 that are glucose transport deficient and complemented with the human glucose transporter GLUT1. Activity is measured by DNA content using SYBR green in vitro
Solute carrier family 2, facilitated glucose transporter member 1 (Homo sapiens), sequence (P11166 whole entry): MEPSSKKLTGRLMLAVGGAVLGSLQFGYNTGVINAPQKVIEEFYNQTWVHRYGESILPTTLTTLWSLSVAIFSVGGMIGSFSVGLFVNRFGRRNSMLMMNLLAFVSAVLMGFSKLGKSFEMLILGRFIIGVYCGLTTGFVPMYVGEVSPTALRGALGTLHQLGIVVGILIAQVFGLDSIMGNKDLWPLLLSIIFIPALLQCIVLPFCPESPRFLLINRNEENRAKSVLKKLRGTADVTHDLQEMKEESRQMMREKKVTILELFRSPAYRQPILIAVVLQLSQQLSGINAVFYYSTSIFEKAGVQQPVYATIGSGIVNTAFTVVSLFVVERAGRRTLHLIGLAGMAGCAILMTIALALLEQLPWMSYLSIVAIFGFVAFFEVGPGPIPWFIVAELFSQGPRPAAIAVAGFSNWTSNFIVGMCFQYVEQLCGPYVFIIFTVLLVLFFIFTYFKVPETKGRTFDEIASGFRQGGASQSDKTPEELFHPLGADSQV

[2] = molecular target: Hexose transporter 1 (Plasmodium falciparum) (UniProt O97467); experiment: ST_JUDE_LEISH: Cytotoxicity at 2uM final concentration against transgenic Leishmania Mexicana promastigotes LmPfHT that are glucose transport deficient and complemented with the Plasmodium falciparum hexose transporter. Activity is measured by DNA content using SYBR green in vitro
[3] = molecular target: Glucose transporter (Leishmania mexicana) (UniProt O61059); experiment: ST_JUDE_LEISH: Cytotoxicity at 2uM final concentration against transgenic Leishmania Mexicana promastigotes LmGT2 that are glucose transport deficient and complemented with the L. Mexicana glucose transporter 2. Activity is measured by DNA content using SYBR green in vitro

| Compound | inhibition [1] | inhibition [2] | inhibition [3] |
| --- | --- | --- | --- |
| CC(C)(C)Nc1nc(Nc2cccc([N+](=O)[O-])c2)nc(-n2ccnc2)n1 | 1.91% | 1.9% | -1.47% |
| CS(=O)(=O)Cc1ccc(Nc2nccc(N3CCCc4cc(NC(=O)Nc5cccc(C(F)(F)F)c5)ccc43)n2)cc1 | 9.54% | 15.9% | 2.08% |
| c1ccn2c(Sc3ncnc4sccc34)ncc2c1 | -0.89% | -1.87% | -1.33% |
| COc1cc(Nc2ccnc3cc(-c4nccs4)ccc23)ccc1OCCCc1nc2ccccc2[nH]1 | 3.6% | 4.2% | 4.89% |
| c1ccc(CN2CCC(NCc3ccc(-c4ccc(CNC5CCCC5)cc4)cc3)CC2)cc1 | 1.73% | 1.09% | 0.48% |
| CCN(CC)CCOc1c(Cl)cc(Cl)cc1CNCCCNc1cc(=O)c2ccccc2[nH]1 | 0.34% | 1.03% | 4.06% |
| Cc1cccc2nc(-c3cccc(-c4ccc(NC(=O)C(C)CN(C)C)cc4)c3)[nH]c12 (centres undefined) | -2.74% | 0.04% | -1.14% |
| CC(C)(C)CC(C)(C)c1ccc(O)c(C(=O)Nc2cccc([N+](=O)[O-])c2)c1 | 1.48% | 2.51% | 1.44% |
| Oc1ccc(C2CNCCc3c2cc(O)c(OCc2ccccc2)c3Cl)cc1 (centres undefined) | -0.07% | -1.5% | 2.54% |
| Cc1c(O)cccc1Nc1ccnc2ccc(C(F)(F)F)cc12 | -0.14% | 0.25% | -1.33% |
| CCCCc1cc(=O)oc2cc(C)cc(OCc3ccccc3F)c12 | -0.28% | 1.33% | 1.06% |
| O=C(NCc1ccc(Cl)c(Cl)c1)[C@H]1CNCCN1C(=O)c1ccccc1 | 2.83% | 1.69% | 2.44% |
| O=c1c(NCCCN(Cc2ccc(F)cc2)c2ccccn2)c(NCc2ccncc2)c1=O | 4.35% | 3.53% | 5.17% |
| CS(=O)(=O)c1ccccc1CNC(=O)c1ccc(-c2cccc(-c3nc4cc(C(F)(F)F)ccc4[nH]3)c2)cc1 | 2.96% | 2.74% | 2.22% |
| O=C(Nc1ccc(-c2cccc(-c3nc4cc(C(F)(F)F)ccc4[nH]3)c2)cc1)c1csnn1 | 16.1% | 23.4% | 14.2% |
| COc1ccc(C(=O)CCC(=O)N(Cc2ccc(-c3ccc(CNCc4cccnc4)cn3)cc2)C2CCN(Cc3ccccc3)CC2)cc1F | 3.47% | 1.26% | 3.53% |
| Nc1nc(N)c(-c2ccccc2)c(=O)[nH]1 | 4.51% | 3.54% | 1.16% |

| Compound | inhibition [1] | inhibition [2] | inhibition [3] |
| --- | --- | --- | --- |
| Cc1nc2ccc3ccc(CNc4ccc(C#N)cc4)cc3c2c(=O)[nH]1 | 50.2% | 39.6% | 56% |
| Oc1ccc(CCCNc2nc(NCc3cccc4ccccc34)nc(NC3CCNCC3)n2)cc1 | -0.36% | 3.07% | 2% |
| Cc1cccc2nc(-c3ccc(-c4cccc(NCc5cn6cccnc6n5)c4)cc3)[nH]c12 | 2.03% | 0.59% | -2.51% |
| CCCc1cc(OC)c(CC2c3cc(O)c(C)cc3CCN2C)cc1OC (centres undefined) | -2.27% | -4.03% | 3.59% |
| CCNc1cc(C(=O)N[C@@H](Cc2ccccc2)[C@H](O)CNC2(CCC(C)C)CC2)cc(N2CCCCS2(=O)=O)c1 | -1.85% | -0.04% | -0.78% |
| O=C(/C=C/c1cccc(Cl)c1)NCCCCCN1CCC(c2c[nH]c3ccccc23)CC1 | 3.67% | 6.67% | 0.06% |
| CCCC1N=C(N)N=C(N)N1c1ccccc1 (centres undefined) | 2.1% | -1.28% | 0.53% |
| CCCN(CCCCNC(=O)c1ccc(-c2cccnc2)cc1)C1CCc2c(O)cccc2C1 (centres undefined) | 3.63% | 2.13% | 3.11% |
| COc1ccc(OCC(=O)Nc2nc(-c3ccc(OC)cc3)c(C)s2)cc1 | 1.08% | 0.94% | -1.09% |
| CC(C)CNCc1cccc(-c2ccc(CNc3ccc(C(=O)c4ccccc4)cc3)cc2)c1 | 1.27% | 0.62% | -1.03% |
| CC1(C)[C@H]2CC[C@@H](CNc3nc(NCCc4c[nH]cn4)nc(NCc4cc(F)ccc4F)n3)[C@@H]1C2 | 4.07% | 0.62% | 1.36% |
| COc1cc2nccc(Nc3ccc(OCc4ccc(NC(C)=O)cc4)cc3)c2cc1OC | 5.38% | 7.36% | 2.65% |
| COc1cc(C(C)C)ccc1N1CCN(CCCCNC(=O)c2ccc(NC(=O)c3ccc(Cl)cc3)cc2)CC1 | 4.1% | 1.59% | 2.26% |
| CCc1c(CCNCCCCCCNCCc2ccc(Br)cc2)ccc(O)c1O | -0.07% | 0.74% | 1.12% |
| COc1cc(NC(=O)CCCN2CCN(c3cccc(Cl)c3Cl)CC2)ccc1N1CCN(C(C)C)CC1 | -2.72% | 0.8% | -0.51% |
| CCCCCN(C(=O)Nc1cc(C(F)(F)F)cc(C(F)(F)F)c1)C(C)c1nc2ccccc2c(=O)n1CC (centres undefined) | -0.28% | 1.02% | 6.73% |
